Our source for the outcome values is PubChem BioAssay AID953 (National Center for Advancing Translational Sciences (NCATS), 2007).

A short description of the experiment: Confirmation Concentration-Response Assay for Agonists of the Thyroid Stimulating Hormone Receptor: Activators of Intracellular cAMP Concentrations in Parental HEK 293. The source says: NIH Chemical Genomics Center [NCGC] NIH Molecular Libraries Screening Centers Network [MLSCN] MLSCN Grant: 1 X01 MH080680-01 PI Name: Dr. Marvin Gershengorn NCGC Assay Overview: This cell based assay utilized a cyclic nucleotide gated ion channel (CNG) as a biosensor for cAMP induction. HEK 293 cells stably expressing the modified CNG were purchased from BD biosciences (http://www.atto.com/products/actone/features_benefits.shtml) . Stimulation of cAMP production causes the CNG to open and subsequent membrane depolarization to occur. A fluorescent membrane potential dye (BD biosciences) was utilized to detect cAMP stimulation in cells. The cells were maintained in DMEM medium (Invitrogen) containing 10 % FBS (Hyclone), 100 units/ml Penicillin, 100 ug/ml Streptomycin (Invitrogen), and 250 ug/ml Geneticin (Invitrogen) and 1 ug/ml Puromycin (Invitrogen) at 37C in 5% CO2. […]
NCGC Assay Protocol Summary: High Throughput Screening. […] 23 nl/well compound or control was then added to the assay plates, which were incubated for additional 30 min before reading a Envision fluorescence plate reader (Perkin Elmer) in bottom-read mode for fluorescence intensity (emission at 590 nm). Keywords: cAMP, CNG Ion Channel, quantitative high throughput screening, qHTS, HTS, probe identification, CNG, cAMP, cyclic nucleotide gated ion channel PubChem

SMILES strings stand for the structures. This is one part of the list. Results filed as inconclusive are left out. Active and inactive are the calls of the source. The call rests on the fitted dose curve; in most records, active means well fitted curve in the direction sought with a large enough effect; inconclusive means small, poorly fitted or top-dose-only effect, or effect the other way, or another doubt; inactive means no such curve, though single readings can be large or run the other way.

Regarding `C=CCN1C(=O)C2(C(C(=O)OCC)=C(N)Oc3c2c(=O)oc2ccccc32)c2ccccc21` (configuration not stated), the result was inactive.
For `CCOC(=O)C1=C(C)OC(N)=C(C(=O)OC)C12C(=O)Nc1ccc(Br)cc12` (configuration not stated) the value was “inactive”.
